Experimental data published in the supplement of paper PMC9023506.
Counter-ions that a name gives are not always drawn.

test system: Danio rerio larvae (5 dpf); test: activity during first hour (no stimuli), difference vs DMSO (percentage points (treated minus DMSO)); higher = more of the behaviour than the DMSO vehicle control; conditions: 10 µM; exposure time: 3 h pre-incubation + 3 h imaging
Description: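 5-dpf wild-type zebrafish larvae were imaged in 96-well plates. They were treated with 190 Tocris FDA-approved drugs at 10 µM (1 µl/ml DMSO) for 3 h before and 3 h during imaging at 28.5 °C, 48 larvae per drug. Automated image analysis gave % time moving and optomotor responses. Values are drug group mean minus DMSO vehicle mean (n=844), in percentage points, for 10 behaviours.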

SMILES	activity during first hour
CCOC(=O)[C@H](CCc1ccccc1)N[C@@H](C)C(=O)N1[C@H](C(=O)O)C[C@@H]2CCC[C@@H]21 [Ramipril]	2.6
NC(=O)c1ncn([C@@H]2O[C@H](CO)[C@@H](O)[C@H]2O)n1 [Ribavirin]	1.58
CC/C(=C(\c1ccccc1)c1ccc(OCCN(C)C)cc1)c1ccccc1 [Tamoxifen citrate]	31.4
Brc1c(NC2=NCCN2)ccc2nccnc12	-17
CCOc1nc2cccc(C(=O)O)c2n1Cc1ccc(-c2ccccc2-c2nnn[nH]2)cc1 [Candesartan]	4.62
C[C@]12CCC(=O)C=C1CC[C@@H]1[C@@H]2[C@@H](O)C[C@@]2(C)[C@H]1CC[C@]2(O)C(=O)CO [Hydrocortisone]	3.43
Clc1ccc2nsnc2c1NC1=NCCN1 [Tizanidine hydrochloride]	-14.2
Nc1ncn([C@H]2C[C@H](O)[C@@H](CO)O2)c(=O)n1 [Decitabine]	0.325
Cc1ccccc1C(=O)Nc1ccc(C(=O)N2CCCC(O)c3cc(Cl)ccc32)c(C)c1 (stereo not given) [Tolvaptan]	1.26
CCCCCCCN(CC)CCCC(O)c1ccc(NS(C)(=O)=O)cc1 (stereo not given) [Ibutilide hemifumarate]	-4.99
Nc1nc(F)nc2c1ncn2[C@@H]1O[C@H](CO)[C@@H](O)[C@@H]1O [Fludarabine]	3.66
COCCCOc1cc(C[C@@H](C[C@H](N)[C@@H](O)C[C@H](C(=O)NCC(C)(C)C(N)=O)C(C)C)C(C)C)ccc1OC [Aliskiren hemifumarate]	-4.92
CN[C@H]1CC[C@@H](c2ccc(Cl)c(Cl)c2)c2ccccc21 [Sertraline hydrochloride]	-24.2
CCc1nc(N)nc(N)c1-c1ccc(Cl)cc1 [Pyrimethamine]	-0.915
COc1cc2nc(N3CCN(C(=O)C4COc5ccccc5O4)CC3)nc(N)c2cc1OC (stereo not given) [Doxazosin mesylate]	-2.96
OCCN(CCO)c1nc(N2CCCCC2)c2nc(N(CCO)CCO)nc(N3CCCCC3)c2n1 [Dipyridamole]	-0.789
CC(=O)Oc1ccccc1C(=O)O [Aspirin]	-0.0609
COc1cc2nccc(Oc3ccc(NC(=O)C4(C(=O)Nc5ccc(F)cc5)CC4)cc3)c2cc1OC	20
COc1ccccc1Oc1c(NS(=O)(=O)c2ccc(C(C)(C)C)cc2)nc(-c2ncccn2)nc1OCCO [Bosentan]	1.27
CC(C)c1nc(CN(C)C(=O)N[C@H](C(=O)N[C@@H](Cc2ccccc2)C[C@H](O)[C@H](Cc2ccccc2)NC(=O)OCc2cncs2)C(C)C)cs1 [Ritonavir]	-0.488

SMILES	activity during first hour
CNC(=O)c1cc(Oc2ccc(NC(=O)Nc3ccc(Cl)c(C(F)(F)F)c3)cc2)ccn1 [Sorafenib]	3.08
CCN(CC)CCNC(=O)c1c(C)[nH]c(/C=C2\C(=O)Nc3ccc(F)cc32)c1C [Sunitinib malate]	-14.4
O=C(O)C[C@H](O)C[C@H](O)/C=C/c1c(C2CC2)nc2ccccc2c1-c1ccc(F)cc1 [Pitavastatin calcium]	-0.557
C=CC(=O)N1CCC[C@@H](n2nc(-c3ccc(Oc4ccccc4)cc3)c3c(N)ncnc32)C1 [Ibrutinib]	-6.62
NC(=O)N1c2ccccc2C=Cc2ccccc21 [Carbamazepine]	-2.68
CCCCCOC(=O)Nc1nc(=O)n([C@@H]2O[C@H](C)[C@@H](O)[C@H]2O)cc1F [Capecitabine]	6.31
CCN(Cc1ccncc1)C(=O)C(CO)c1ccccc1 (stereo not given) [Tropicamide]	-5.17
COc1cccc2c1C(=O)c1c(O)c3c(c(O)c1C2=O)C[C@@](O)(C(=O)CO)C[C@@H]3O[C@H]1C[C@H](N)[C@H](O)[C@H](C)O1 [Doxorubicin hydrochloride]	-5.82
Nc1cc(N2CCCCC2)nc(N)[n+]1[O-] [Minoxidil]	2.82
C[C@@H]1C[C@H]2[C@@H]3CCC4=CC(=O)C=C[C@]4(C)[C@@]3(F)[C@@H](O)C[C@]2(C)[C@@]1(O)C(=O)CO [Dexamethasone]	15
CCC(C)(C)C(=O)O[C@H]1C[C@@H](C)C=C2C=C[C@H](C)[C@H](CC[C@@H]3C[C@@H](O)CC(=O)O3)[C@H]21 [Simvastatin]	7.12
CCc1c2c(nc3ccc(OC(=O)N4CCC(N5CCCCC5)CC4)cc13)-c1cc3c(c(=O)n1C2)COC(=O)[C@]3(O)CC	-4.43
O=C(O)CCCc1ccccc1 [Sodium 4-Phenylbutyrate]	3.48
CC(C)COCC(CN(Cc1ccccc1)c1ccccc1)N1CCCC1 (stereo not given) [Bepridil hydrochloride]	0.257
O=c1n(CCCN2CCN(c3cccc(Cl)c3)CC2)nc2ccccn12 [Trazodone hydrochloride]	-0.623
COc1cc(Nc2c(C#N)cnc3cc(OCCCN4CCN(C)CC4)c(OC)cc23)c(Cl)cc1Cl [Bosutinib]	-16.6
Cc1ccc(NC(=O)c2ccc(CN3CCN(C)CC3)cc2)cc1Nc1nccc(-c2cccnc2)n1 [Imatinib mesylate]	-12.5
COc1ccccc1OCC(O)CN1CCN(CC(=O)Nc2c(C)cccc2C)CC1 (stereo not given) [Ranolazine dihydrochloride]	10.4
CC#C[C@]1(O)CC[C@H]2[C@@H]3CCC4=CC(=O)CCC4=C3[C@@H](c3ccc(N(C)C)cc3)C[C@@]21C [Mifepristone]	-3.58
COC(=O)C1=C(C)NC(C)=C(C(=O)OC(C)C)C1c1cccc2nonc12 (stereo not given) [Isradipine]	0.0385
